Data from PubChem BioAssay AID463173 (ICCB-Longwood Screening Facility, Harvard Medical School, 2010).
Among all 52,000 compounds or so, about 4,300 (8.3%) were called active. Rule as the data show it: active = survival mostly below about 52% (no sharp cut-off); inactive = mostly above about 56%. Many of the other results were omitted from the sample, so actives are more common in it than they were.

System: DeltatarO mutant
Test: growth inhibition of S. aureus wild type versus tarO mutant, primary screen, teichoic acid synthesis inhibitors, RN4220, OD600 (AID 463173)
Settings: OD600, 18 h, active compounds read low, screened at 18.75 µg/mL (by protocol)

Structure (SMILES) | survival
O=c1c(-c2ccc(Cl)cc2)c(C(F)(F)F)oc2c(CN3CCCCC3)c(O)ccc12 | 134% (inactive)
COc1cc(OC)c(NC(=O)CN2C(=O)CCn3nc(-c4cccn4C)cc32)cc1Cl | 90% (inactive)
O=C(Nc1ccccc1)c1ccncc1 | 97% (inactive)
Cn1c(=O)c2c(n3ncnc13)NC(=O)CC2c1cccc(F)c1 (stereo not drawn) | 66% (inactive)
CCOC(=O)c1cnc2ccccc2c1NCC(C)O (stereo not drawn) | 89% (inactive)
COc1ccc(C2C(=O)N(C3CCC(C)CC3)CC(=O)N2C2CCCC2)cc1OC (stereo not drawn) | -2% (active)
COc1cccc(CNC(=O)CCCn2ncn3c(cc4occc43)c2=O)c1OC | 119% (inactive)
CCS(=O)(=O)N1CCc2cc(C(=O)N3CCN(c4ccccc4)CC3)ccc21 | 69% (inactive)
Cc1cc(=O)n2c(C(=O)Nc3ccc(Br)cc3)c(C(=O)Nc3ccccc3)sc2n1 | 62% (inactive)
Cn1nc(-c2ccccc2)c(-c2ccccc2)c(C(=O)Nc2ccc(S(N)(=O)=O)cc2)c1=O | 49% (active)
CN(C)c1ccc(CNC(=O)c2ccccc2NC(=O)c2nsc3ccccc23)cc1 | 73% (inactive)
Cc1ccc(S(=O)(=O)N2CCc3cc(C(=O)NCCc4ccccc4)ccc32)cc1 | 104% (inactive)
O=C(CSc1nc2c([nH]c3ccccc32)c(=O)n1-c1cccc(Cl)c1)N1CCc2ccccc21 | 73% (inactive)
Oc1ccc(-c2nc(-c3ccccc3)c(-c3ccc(Br)cc3)[nH]2)cc1 | -4% (active)
COc1ccc(NC(=O)Cn2c(=O)n(-c3ccc(CC(=O)NCC4CCCO4)cc3)c(=O)c3ccccc32)c(OC)c1 (stereo not drawn) | 102% (inactive)
Cc1nn(-c2ccccc2)c2sc(C(=O)Nc3ccc(Cl)cc3Cl)cc12 | 71% (inactive)
CCOc1ccc(CCNC(=O)c2cccc(-n3c(C)nc4cccnc43)c2C)cc1 | 79% (inactive)
COc1ccc(OC)c(C2c3c(-c4ccc(Br)cc4)n[nH]c3C(=O)N2c2ccc(Cl)cc2)c1 (stereo not drawn) | 89% (inactive)
O=C(NCc1cccc(Cl)c1)C1CCCN(c2nn3cc(-c4ccc(F)cc4)nc3s2)C1 (stereo not drawn) | 87% (inactive)
Clc1ccc(CNc2nc3ccccc3c3nc(-c4cccnc4)nn23)cc1 | 80% (inactive)
Cc1ccc(CNC(=O)c2c(-c3ccccc3F)noc2C)o1 | 89% (inactive)
COc1ccc(OC)c(NC(=O)Cn2c(=O)c3cccn3c3ccccc32)c1 | 41% (active)
CCc1ccc(C(=O)CC2(O)C(=O)N(Cc3ccc(C)cc3)c3ccccc32)cc1 (stereo not drawn) | 57% (inactive)
CN(C)c1ccc(C(=O)NC2CCSC2=O)cc1 (stereo not drawn) | 66% (inactive)

Structure (SMILES) | survival
COc1cc(CN2CCN(S(=O)(=O)c3ccccc3)CC2)cc(OC)c1O | 57% (inactive)
Cn1c(=O)c2sccc2n2c(CCCC(=O)Nc3ccc(Oc4ccccc4)cc3)nnc12 | 53% (inactive)
COc1ccc(CCN(Cc2nc3ccccc3c(=O)[nH]2)C(=O)C(C)C)cc1 | 101% (inactive)
CC(C)CCNC(=O)c1cccc(Nc2nc3ccccc3n3nnnc23)c1 | 39% (active)
CCCCCn1c(=O)[nH]c2cc(C(=O)N3CCN(c4ccccc4)CC3)ccc2c1=O | 68% (inactive)
COc1ccccc1CC(=O)Nc1cccc(C)n1 | 97% (inactive)
Nc1cc(=O)nc(SCC(=O)Nc2ccc(F)cc2)n1-c1cccc(Cl)c1 | 145% (inactive)
O=C(NCCc1ccccc1Cl)C1CCN(c2nc3ccccc3nc2C(F)(F)F)CC1 | 37% (active)
CCOc1ccc(NC(=O)CSc2ncn[nH]2)cc1 | 67% (inactive)
CCN(CC)S(=O)(=O)c1ccc2c(c1)c(=O)c(C(=O)N1CCN(c3cccc(C)c3)C(C)C1)cn2C (stereo not drawn) | 78% (inactive)
CNC(=O)c1ccc(Nc2nnc(-c3ccc(C)c(S(=O)(=O)N4CCCCC4)c3)c3ccccc23)cc1 | 54% (active)
CCOC(=O)C1=C(CS(=O)(=O)c2ccc(OC)c(Cl)c2)NC(=O)NC1c1cccc(OC)c1 (stereo not drawn) | 59% (inactive)
CCc1nc2ccc(C(=O)NCCc3ccccc3OC)cc2nc1CC | 73% (inactive)
O=C(NCCn1cc(SCc2ccc(Br)cc2)c2ccccc21)c1cccs1 | 110% (inactive)
O=C(NCc1cccnc1)C(=O)NCC(c1cccnc1)N1CCN(c2ccccc2)CC1 (stereo not drawn) | 53% (inactive)
Cc1cc2c(cc1S(=O)(=O)N(C)CC(=O)Nc1cccc(C#N)c1)OCC(=O)N2 | -2% (active)
O=C(/C=C\c1ccc2c(c1)OCO2)NC1CC(=O)N(c2cccc(F)c2)C1 (stereo not drawn) | 67% (inactive)
COc1ccc(OC)c(NC(=O)Cn2cc(C(=O)c3cccs3)c3ccccc32)c1 | 50% (inactive)
COC(=O)c1cc(OC)c(OC)cc1NC(=O)c1ccc2c(c1)CCN2S(=O)(=O)c1ccccc1 | 66% (inactive)
COc1cc(NC(=O)Nc2nnc(N3CCCCC3)s2)cc(OC)c1 | 68% (inactive)
CCc1cccc(CC)c1NC(=O)Cn1nnc2sc3c(c2c1=O)CCCC3 | 142% (inactive)
COc1ccc(Br)cc1CNC(=O)c1cc2c(=O)n(C)c3ccccc3c2s1 | 94% (inactive)
CC(=O)N(Cc1cccnc1)c1nc2ccc(F)cc2s1 | 81% (inactive)
Fc1cccc(Cl)c1Cn1c(-c2cccs2)nc2ccccc21 | 21% (active)

Structure (SMILES) | survival
Cc1ccccc1S(=O)(=O)Cc1ccc(C(=O)NCc2ccccc2Cl)o1 | 56% (inactive)
COc1cc(OC)cc(C(=O)N2CCN(C(=O)COc3ccccc3)CC2)c1 | 54% (active)
COc1ccccc1NC(=O)CSc1nc(-c2ccccc2F)nc2cc(=O)[nH]n12 | 71% (inactive)
Cc1cccc(C)c1NC(=O)C(C)Sc1n[nH]c(-c2ccncc2)n1 (stereo not drawn) | 76% (inactive)
COc1ccccc1CNC(=O)C1CCN(S(=O)(=O)c2cn(C)cn2)CC1 | 0% (active)
Cc1cccc(OCCCC(=O)Nc2sc3c(c2C(N)=O)CCC(C)C3)c1 (stereo not drawn) | 73% (inactive)
CC(C)OCCCNC(=O)CCCn1c(SCC(N)=O)nc2c(sc3ccccc32)c1=O | 88% (inactive)
COc1ccc(Nc2nc3ccccc3nc2NS(=O)(=O)c2ccc(Cl)cc2)cc1OC | 29% (active)
CCN(CCCNC(=O)c1cc2cc3ccc(C)cc3nc2s1)c1ccccc1 | 126% (inactive)
CC(C)(C)OC(=O)N1CCC(c2c(C(=O)NCCN3CCOCC3)cnn2-c2ccc(F)cc2)CC1 | 73% (inactive)
Cc1nn(-c2ccccc2)c2c1N(CC(=O)N1CCN(c3ccc(F)cc3)CC1)C(=O)CS2 | 81% (inactive)
O=C(CSc1nc2c([nH]c3ccccc32)c(=O)n1-c1ccccc1)N1CCCCCC1 | 95% (inactive)
Cc1ccccc1OCC(=O)NCC(c1ccc(Cl)cc1)N1CCCCC1 (stereo not drawn) | 66% (inactive)
COc1ccc(Cn2c(SCc3ccc(C(=O)NCc4ccc(C)cc4)cc3)nc3cccnc32)cc1 | 58% (inactive)
COc1ccc(-c2nc3n(n2)C(c2ccc(OC)cc2)C(C(=O)Nc2cccnc2)=C(C)N3)cc1 (stereo not drawn) | 89% (inactive)
COc1ccc(Cl)cc1NC(=O)c1cc(S(=O)(=O)N(C)Cc2ccccc2)ccc1F | 74% (inactive)
CCOc1ccc(C(=O)O)o1 | 94% (inactive)
CCOc1ccc(-c2cc(CCCC(=O)NCCc3cc(OC)c(OC)c(OC)c3)no2)cc1 | 43% (active)
Cc1ccc2c(=O)cc(C(=O)Nc3nc4ccc(Cl)cc4s3)oc2c1C | 39% (active)
CCc1ccccc1NC(=O)Cn1cc(C(=O)c2ccncc2)c(=O)c2cc(C)ccc21 | 83% (inactive)
CCOC(=O)c1c(C)[nH]c(C)c1S(=O)(=O)N(C)CC(=O)N1CCN(c2cccc(C)c2C)CC1 | 84% (inactive)
CCOc1cccc2cc(-c3nc4sc(C(=O)Nc5ccc(C)cc5)c(C)c4c(=O)[nH]3)c(=O)oc12 | 51% (inactive)
Cc1ccc(N2CCN(C(=O)c3ccc(Nc4nc5ccccc5n5nnnc45)cc3)CC2)c(C)c1 | 82% (inactive)
COc1ccc(CNC(=O)CSc2nc3ccccc3nc2Cc2ccccc2OC)cc1 | 70% (inactive)

Structure (SMILES) | survival
O=C(Nc1ccccc1)N(Cc1c[nH]c2ccccc12)C1CCCCCC1 | 52% (inactive)
CC(C)(C)OC(=O)N1CCC(c2c(C(=O)NCCN3CCc4ccccc4C3)cnn2-c2ccc(F)cc2F)CC1 | 70% (inactive)
Cc1ccc2nc(COc3ccccc3NC(=O)c3ccccc3F)cc(=O)n2c1 | 85% (inactive)
COC(=O)c1sccc1S(=O)(=O)N(CC(=O)Nc1c(C)cccc1C)c1ccc(C)c(C)c1 | 94% (inactive)
CC(C)c1ccccc1NC(=O)CSc1nnc(COc2ccccc2Cl)o1 | 99% (inactive)
COc1ccc(-c2nc3ccc(NS(=O)(=O)c4ccccc4)cc3o2)cc1 | 36% (active)
Cc1ccc(-n2nnnc2CNC(=O)c2ccccc2)cc1C | 144% (inactive)
CCCn1cnc2cc(NCc3ccccc3OCC)ccc21 | 35% (active)
CCCCOc1ccc(C2c3c(oc4ccccc4c3=O)C(=O)N2c2nc(C)c(C(=O)OCC)s2)cc1OC (stereo not drawn) | 55% (inactive)
Cc1ccc(C)c(NC(c2ccccc2)c2nnc(-c3ccccc3F)o2)c1 (stereo not drawn) | 4% (active)
O=S(=O)(c1ccc(F)cc1)N1CCCCC1 | 86% (inactive)
COc1ccc(CC(=O)NCCc2csc(-c3ccc(C(F)(F)F)cc3)n2)cc1 | -5% (active)
S=C(Nc1ccccc1)N1CCOCC1 | 89% (inactive)
O=C(CSc1nnc2ccc3ccccc3n12)Nc1ccccc1Cl | 76% (inactive)
CN(C)S(=O)(=O)N(CC(=O)NCCSCc1cccc(Cl)c1)c1ccccc1 | 57% (inactive)
COc1cc2c(cc1OC)-c1n[nH]c(=S)n1C(C)(C)C2 | 90% (inactive)
COC(=O)c1ccccc1NC(=O)C1=C(C)C(=O)OC12CCC(C)CC2 (stereo not drawn) | -23% (active)
COc1ccc(NC(=O)Cn2c(=O)n(-c3ccc(C)c(C)c3)c(=O)c3c(C)c(C)sc32)cc1 | 139% (inactive)
CC(C)OCCCn1c(=O)c2ccccc2n2c(-c3ccc(F)cc3)nnc12 | 98% (inactive)
O=C(Nc1cc(-c2nc3cc(Cl)ccc3o2)ccc1Cl)c1ccco1 | 41% (active)
COc1cc(C(=O)Nc2ccccc2-c2nc(-c3ccccc3)no2)cc(OC)c1OC | 66% (inactive)
